Each compound was assayed on Human papillomavirus type 1a E7 protein (residues 1-88) (assay: HPV1a E7 small-molecule binders, primary screen, biochemical, small-molecule microarray, residues 1-88, 635 nm (AID 1129)). Conditions: small-molecule microarray binding, fluorescence 635 nm; higher = more signal.

Structure (SMILES) | composite z-score
C=CCNC(=O)[C@H]1[C@@H]2C(=O)O[C@@H](c3ccccc3)[C@@H](c3ccccc3)N2[C@@H](c2ccc(O)cc2)[C@]12C(=O)N(C(=O)OCCOC)c1ccc(C#CCCO)cc12 | -0.0757
CC(C)CNC(=O)[C@@H]1c2ccccc2C(=O)N(Cc2cc(C(F)(F)F)cc(C(F)(F)F)c2)[C@H]1c1ccc(CO)cc1 | -0.569
O=C(CS)NCCCCCCNC(=O)[C@@H]1C[C@@H]2C(=O)N3CCC[C@H]3C(=O)N2[C@@H]1c1ccc(O)cc1 | 1.21
CCCCCCc1nc(CCCc2cc3c(c(CCCCCC)n2)[Si](C(C)C)(C(C)C)OC3)cc2c1[Si](C(C)C)(C(C)C)OC2 | -1.19
O=C1O[C@H](c2ccccc2)[C@H](c2ccccc2)N2[C@H]1[C@@H](C(=O)NC[C@H](O)c1ccccc1)[C@]1(C(=O)Nc3ccc(C#CCCO)cc31)[C@H]2c1ccc(O)cc1 | -1.08
C=C[C@@H](COC(C)=O)N(Cc1ccccc1[N+](=O)[O-])S(=O)(=O)c1ccc(Br)cc1 | 1.11
O=C1N(CCS(=O)(=O)c2ccccc2)Cc2ccccc2C[C@]12N=C(c1ccc(OCCCO)cc1)O[C@@H]2c1ccccc1 | 1.08
CCOC(=O)C1=C[C@@H](CC)N(S(=O)(=O)c2ccc(C)cc2)[C@H]1c1ccccc1 | 1.21
Cc1ccc(S[C@]2(C(=O)NCc3ccccc3)CC(=O)N(Cc3ccccc3)[C@@H]2c2ccc(CO)cc2)cc1 | 0.0804
CC(C)c1ccc(NN2C(C(O)c3ccc(N(C)C)cc3)C=CC3C(=O)N(c4ccccc4)C(=O)C32)cc1 (stereo not given) | 1.24
